{
  "source": "PubChem BioAssay (NCATS)",
  "note": "Records with an inconclusive call do not appear. A call without a number means that no potency is given here. A number with no mark means an inactive call. The source made the active and inactive calls. Calls come from the whole dose curve; as a rule, active = well fitted inhibition curve with a large enough effect; inconclusive = small, poorly fitted or top-dose-only effect; inactive = flat fitted curve, though single readings scatter.",
  "data": [
    {"molecular_target": "Calcium and integrin-binding protein 1 (Homo sapiens) (UniProt Q99828)", "sequence (Q99828 whole entry, looked up)": "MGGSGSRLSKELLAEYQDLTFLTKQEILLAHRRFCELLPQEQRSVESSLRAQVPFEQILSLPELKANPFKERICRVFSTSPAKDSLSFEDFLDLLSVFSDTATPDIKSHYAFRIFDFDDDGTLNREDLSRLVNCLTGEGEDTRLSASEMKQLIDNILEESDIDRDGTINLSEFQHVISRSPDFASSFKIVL", "test": "Primary qHTS for Identification of Calcium Integrin Binding Protein 1 (CIB1) Competitor (AID 1508620);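 note: GST tagged CIB1 binding a fluorescein labelled alphaIIb integrin peptide tracer; top concentration of the series differs between compounds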", "details": "CIB1-GST / FITC-alphaIIb peptide fluorescence polarization; series mostly up to 57.7 µM", "summary_of_the_method": "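CIB1-GST (1 uM final) and compound incubated 15 min at room temperature before adding FITC-alphaIIb peptide tracer (100 nM final). Competition for binding read by fluorescence polarization (ex 480, em 540) after another 15 min at room temperature.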", "values": [
      {"smiles": "CC1=C(C)C(=O)OC(C(C)C2C(O)CC3C4C5OC5C5(O)CC(OC6OC(CO)C(O)C(O)C6O)CC(O)C5(C)C4CCC32C)C1", "note": "(centres undefined)", "Potency": "inactive"},
      {"smiles": "C[C@@]12C[C@]3(O)O[C@H](O1)[C@]1(COC(=O)c4ccccc4)[C@H]3C[C@@]12O[C@@H]1O[C@H](COC(=O)c2ccccc2)[C@@H](O)[C@H](O)[C@H]1O", "Potency": "inactive"},
      {"smiles": "CC1(C)CC2C(C1)C1(C)CCC13OC3(CO)C2O", "note": "(centres undefined)", "Potency": "inactive"},
      {"smiles": "CCCCCCc1cccc(NC(=O)[C@H](N)CCP(=O)(O)O)c1", "Potency": "inactive"},
      {"smiles": "NCc1ccc(OCCCc2sc(-c3ccc4c(c3)/C(=N/Nc3nc5ccccc5s3)CCC4)nc2C(=O)O)cc1", "Potency": "inactive"},
      {"smiles": "CCOc1ccc(C(Nc2ccccn2)c2ccc3ccc(C)nc3c2O)cc1C", "note": "(centres undefined)", "Potency": "inactive"},
      {"smiles": "C[C@]12CCC(=O)C=C1[C@@H](O)C[C@@H]1[C@@H]2[C@@H](O)C[C@@]2(C)[C@H]1CC[C@]2(O)C(=O)CO", "Potency": "inactive"},
      {"smiles": "C[C@]12CCC[C@](C)(C(=O)O)C1CCC13C=C(CO)C(CCC12)C3", "note": "(some centres undefined)", "Potency": "inactive"},
      {"smiles": "COc1cc(N2CCC(N(C)C)CC2)ccc1Nc1ncc(Cl)c(Nc2ccccc2P(C)(C)=O)n1", "Potency": "inactive"},
      {"smiles": "C[C@@H]1C(=O)O[C@H]2CC34[C@H]5C[C@@H](C(C)(C)C)C36[C@@H](OC(=O)[C@@H]6O)O[C@@]4(C(=O)O5)[C@]21O", "note": "(some centres undefined)", "Potency": "inactive"},
      {"smiles": "O=C1NC(=Nc2ccccc2F)S/C1=C\\c1ccc(C(=O)O)cc1", "Potency": "inactive"},
      {"smiles": "NCCOCCOCCNC(=O)Cc1ccc(Nc2nc(NCc3ccc(F)cc3)nc(NCC3CCCCC3)n2)cc1", "Potency": "inactive"},
      {"smiles": "CC1(C)CCCC2(C)C(CO)C3CCC2C31", "note": "(centres undefined)", "Potency": "inactive"},
      {"smiles": "Cc1nnc(C(C)C)n1C1CC2CCC(C1)N2CCC(NC(=O)C1CCC(F)(F)CC1)c1ccccc1", "note": "(centres undefined)", "Potency": "inactive"},
      {"smiles": "CC(=O)C1CCC2(C)C3=C(CCC12C)C1(C)CCC(=O)C(C)(C)C1CC3", "note": "(centres undefined)", "Potency": "inactive"},
      {"smiles": "C=C1CC/C=C(/CO)C(=O)C[C@@H]2[C@@H]1CC2(C)C", "Potency": "inactive"},
      {"smiles": "CC(=O)Oc1cc2c(s1)CCN([C@H](C(=O)C1CC1)c1ccccc1F)C2", "Potency": "inactive"},
      {"smiles": "COc1c(C)c(OCC=C(C)C)cc2c1C(=O)NC2=O", "Potency": "inactive"},
      {"smiles": "CC1(C)C[C@H]2C3=CCC4[C@@]5(C)CC[C@H](O[C@H]6O[C@H](C(=O)O)[C@@H](O)[C@H](O)[C@H]6O[C@H]6O[C@H](CO)[C@@H](O)[C@H](O)[C@H]6O[C@@H]6O[C@H](CO)[C@@H](O)[C@H](O)[C@H]6O)[C@](C)(CO)C5CC[C@@]4(C)[C@]3(C)CC[C@@]2(C)[C@H](O[C@@H]2OC[C@H](O)[C@H](OC3O[C@H](CO)[C@@H](O)[C@H](O)[C@H]3O)[C@H]2O)[C@@H]1O", "note": "(some centres undefined)", "activity change, negative = inhibition": "-7.85% [at 12.4 µM]"}
    ]}
  ]
}
